From PubChem BioAssay AID504377 (National Center for Advancing Translational Sciences (NCATS), 2011)
The source made the active and inactive calls. The rule behind the calls is not given here.

Test: Immunofluorescence assay for phosphorylation of ATM-targeted proteins for Identifying a Potential Treatment of Ataxia-Telangiectasia: SAR for Probe
Conditions: F2111 A-T fibroblasts, KAP-1 pS824 immunofluorescence, NCS
From the text: NIH Chemical Genomics Center [NCGC] NIH Molecular Libraries Probe Centers Network [MLPCN] MLPCN Grant: MH089030-01 Assay Submitter (PI): Wei Zheng and Yosef Shiloh Ataxia-telangiectasia (A-T) is a devastating and progressive disease for which, there is no cure. Although A-T is a multisystem disease, it is stereotyped characterized by its neurological symptoms such as truncal ataxia, due to cerebellar cortical degeneration of the Purkinje and granule cells. Other symptoms of A-T are telangiectasias (dilated blood vessels), primary immunodeficiency, marked sensitivity to ionizing radiation (IR), chromosomal instability and predisposition to cancer. The underlying genetic cause of A-T is null mutations in the ATM (A-T mutated) gene. ATM is a nuclear serine/threonine kinase that functions as a master regulator of the cellular responses to double strand breaks (DSBs) in the DNA. Upon activation by DSBs, ATM phosphorylates a plethora of downstream targets, including KAP-1 on […]. KAP-1 phosphorylation occurs shortly in response to DSBs and mediates global chromatin relaxation, which facilitates DSB repair. To screen for small molecules that will compensate for the loss of ATM in cells derived from A-T patients, we monitored KAP-1 phosphorylation as a readout for ATM-like activity using an AlphaLISA assay. […]

| SMILES | Potency |
| --- | --- |
| CC(=O)c1c(O)c(C)c(O)c(Cc2c(O)c3c(c(C(=O)/C=C/c4ccccc4)c2O)OC(C)(C)C=C3)c1O | 10 µM (active) |
